Among all 1,400 compounds or so, about 140 (10%) were called active.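 How the source made its calls: active means Half-maximal inhibitory dose from the fit at or below ten times the top valid tested dose; inconclusive means Invalid fit, or flat curve showing 30 to 70% inhibition; inactive means the rest.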 A selection follows. Potency and affinity values are given separately.
Target: Lysine-specific demethylase 4C (Homo sapiens) (UniProt Q9H3R0)
Assay: inhibition of JMJD2C H3K9me3 demethylation – biochemical, DELFIA europium, cherry-picked samples, dose response (AID 488835);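 further: signal is the H3K9me2 demethylation product detected by a dimethyl-specific antibody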
Conditions: GST-JMJD2C(1-420); series mostly up to 6 µM

Chain of Lysine-specific demethylase 4C (Homo sapiens) (Q9H3R0 1-420 limits assumed): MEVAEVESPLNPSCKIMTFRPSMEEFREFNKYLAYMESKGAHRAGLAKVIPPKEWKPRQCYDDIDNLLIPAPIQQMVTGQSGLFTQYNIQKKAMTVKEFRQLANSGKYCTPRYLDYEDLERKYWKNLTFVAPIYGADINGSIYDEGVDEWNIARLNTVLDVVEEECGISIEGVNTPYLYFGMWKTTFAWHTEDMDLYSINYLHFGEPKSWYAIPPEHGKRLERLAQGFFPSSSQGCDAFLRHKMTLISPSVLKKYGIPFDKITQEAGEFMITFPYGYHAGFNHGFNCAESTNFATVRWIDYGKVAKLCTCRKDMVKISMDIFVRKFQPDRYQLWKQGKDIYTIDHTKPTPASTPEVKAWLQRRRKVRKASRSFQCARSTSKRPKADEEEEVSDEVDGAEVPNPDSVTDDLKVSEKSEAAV

outcome, inactive:
CS(=O)(=O)N(CCc1ccccc1)CC(=O)NCc1ccc(Cl)cc1
O=C(Cn1c(=O)sc2ccccc21)NCc1ccco1
COc1ccccc1Nc1ncnc2ccccc12
Cc1ccc(NC(=O)CSc2cccc[n+]2[O-])c([N+](=O)[O-])c1
Cc1cc(C)cc(C(=O)N2CCC(C(N)=O)CC2)c1
O=C(/C=C/c1ccc2c(c1)OCO2)NCCS(=O)(=O)N1CCN(c2ccc(F)cc2)CC1
O=C(N/N=C/c1ccccc1)c1c(O)c2ccccc2[nH]c1=O
COc1ccc(NC(=O)O/N=C/c2ccccc2)cc1
CC(C)Cn1c(N)c(C(=O)COC(=O)c2c(O)c(Cl)cc(Cl)c2Cl)c(=O)n(C)c1=O
CC(=O)C[C@@H](O)CC(=O)[C@H]1OC(=O)CCCCCc2ccccc21
Cn1c(=N)n(CC(O)c2ccccc2)c2ccccc21 (stereo not given)
COc1cccc(NC(=O)COC(=O)c2ccc(S(=O)(=O)NCc3ccco3)cc2)c1
CSCCC(NS(=O)(=O)c1ccc(Cl)cc1)C(=O)O (stereo not given)
O=C(CSc1nc2ccccc2c(=O)n1Cc1ccc(C(=O)NC2CC2)cc1)NCc1ccco1
Cc1nnc(SCc2nc3ccccc3[nH]2)s1
CCCC(=O)Nc1nc2c(c(=O)[nH]1)CCCC2
COc1ccc(C(=O)N2CCC(C(=O)NCc3ccccn3)CC2)cc1
COc1ccc(N=Cc2cccc(C)c2O)cc1Cl
O=C(NC(=S)Nc1ccccn1)c1ccc([N+](=O)[O-])cc1
CN(C)c1ccc(C2Nc3ccccc3C(=O)N2CCN2CCNC2=O)cc1 (stereo not given)
COc1ccc(/C=C2\Sc3ccc(C(=O)N4CCCC4)cc3N(C)C2=O)cc1OC
Cc1ccc(NC(=O)CSc2nc3c(c(=O)[nH]2)CN(Cc2ccc(F)cc2)CC3)cc1C
O=c1cc(-c2ccc(O)c(O)c2)oc2c(C3O[C@H](CO)[C@@H](O)[C@H](O)[C@H]3O)c(O)cc(O)c12 (stereo not given in full)
CC(=O)c1ccc(O[C@@H]2O[C@H](CO)[C@@H](O)[C@H](O)[C@H]2O)cc1
CC(C)n1cnc2c(NCc3ccccc3)nc(NCc3ccccc3)nc21
Cn1nnc(NC(=O)CSc2ccc(Cl)cc2)n1
Cc1cccn2c(=O)c(/C=N/O)c(N3CCCC3)nc12
Cc1ccc(NC(=O)CSc2ncc(S(=O)(=O)c3ccccc3)c(=O)[nH]2)cc1C
Cc1cc(C)nc(NCc2ccc(Cl)cc2)n1
Cn1c(=O)[nH]c(=O)c2c1nc(N1CCOCC1)n2CCc1ccccc1
COc1ccc(NC(=O)N(C)C[C@H]2Oc3c(NC(=O)C4CC4)cccc3C(=O)N([C@H](C)CO)C[C@@H]2C)cc1
Cc1occc1-c1nnc(SCC(=O)c2cc3ccccc3oc2=O)o1
Cc1ccc(CCNC(=O)C23C[C@H]4C[C@@H](C2)CC(n2nnc(C)n2)(C4)C3)cc1
CCOC(=O)c1oc2ccccc2c1COC(=O)C(C)NC(=O)c1ccco1 (stereo not given)
COc1cc(/C=N/N2CCN(c3ccccc3OC)CC2)ccc1O
COc1ccccc1-n1c(SCC(=O)N2CCCC2)nc2cccnc21
CCCn1nnnc1SCC(=O)NCc1ccc(OC)cc1
CCOC(=O)c1[nH]c(CSc2nnnn2-c2ccccc2C)c(C(=O)OCC)c1C
CCN(C[C@H]1N[C@@](C)(C(=O)OC)[C@H]2C(=O)N(Cc3ccccc3)C(=O)[C@@H]12)C(=O)Nc1ccc(Cl)cc1
O=C(Cc1ccccc1)NNC(=O)c1cccs1
O=C(NC1(O)C(=O)c2ccccc2C1=O)c1c(Cl)cccc1Cl
CCC(=O)Nc1ccc(NC(=O)Cc2ccccc2)cn1
CCC(C)[C@H](NC(=O)NCc1ccccc1Cl)C(=O)O (stereo not given in full)
C#CCOCCOCCOCCNc1nc(N2CCN(C(=O)[C@H](CCC(=O)O)n3cc([C@@H](N)CCCCN)nn3)CC2)nc(N2CCN(C(=O)[C@H](CCC(=O)O)n3cc([C@@H](N)CCCCN)nn3)CC2)n1
Cc1sc2ncnc(OCC(=O)N3CCN(S(=O)(=O)c4ccc(Cl)cc4)CC3)c2c1C
Cc1onc(-c2c(F)cccc2Cl)c1C(=O)NC1CC1
COC(=O)c1ccc(-c2sc3nc(N4CCOCC4)c4c(c3c2N)CC(C)(C)OC4)o1
COc1cc(C(C(=O)NC2CCCCC2)N(Cc2cccs2)C(=O)Cc2c[nH]c3ccccc23)cc(OC)c1OC (stereo not given)
COc1ccc(C)cc1-n1nnnc1SC/C(O)=C(\C#N)c1nc2ccccc2[nH]1
CN1CCN(CC(=O)Nc2ccc(S(=O)(=O)N(C)C)cc2)CC1
CCOC(=O)c1cc2nc(Nc3ccc(OC)cc3)sc2s1
O=S(=O)(c1ccc2ccccc2c1)N(CC(O)COCc1ccco1)c1ccccc1 (stereo not given)
CCOc1cc(/C=C\c2[nH]c(=O)[nH]c(=O)c2[N+](=O)[O-])ccc1OC(C)CC (stereo not given)
O=C(NC1CC2CCC1C2)C1COc2ccccc2O1 (stereo not given)
O=C(CN1C(=O)c2ccccc2C1=O)NCC1COc2ccccc2O1 (stereo not given)
COc1ccc(NC(=O)c2cccc(N3C(=O)C4CC=C(C)CC4C3=O)c2)c(OC)c1 (stereo not given)
COc1ccc(C2/C(=C(/O)c3ccccc3)C(=O)C(=O)N2CCN2CCOCC2)c(OC)c1 (stereo not given)
CCC(=O)Nc1ccccc1Nc1cc(C#N)c(C#N)cc1[N+](=O)[O-]
O=[N+]([O-])c1ccccc1N/N=C\c1ccccc1Cl
COc1cccc(/C=N/NC(=O)CNC(=O)c2cccs2)c1O
Fc1cccc(/C=N/Nc2nc3ccccc3[nH]2)c1
O=C(O)CSc1nnc(COc2cccc3cccnc23)n1-c1cccc(C(F)(F)F)c1
CCCCN(C)C(=O)CCC(=O)NNc1nc2ccccc2c2nc(C)nn12
CCCCOC(=O)Cn1cnc2ccc(Br)cc2c1=O
CCc1ccc2oc(=O)cc(CN3CCOCC3)c2c1
